Assay outcomes (PubChem)
SENP7 block – SENP7 protease inhibitors, primary screen, biochemical, luminescence, uHTS. 1.5% of 330,000 active. recombinant SENP7, Z-RLRGG-aminoluciferin luminescence, 40 min. inhibition, % at 5 µM. Sentrin-specific protease 7 (Homo sapiens), Q9BQF6. AID 434973, 2010;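 active = inhibition above about 50% at the single test dose, limit read from the data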;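 also: plate controls were DMSO with enzyme for no effect and no enzyme buffer wells for full effect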
Target sequence (Q9BQF6 706-1050 limits assumed): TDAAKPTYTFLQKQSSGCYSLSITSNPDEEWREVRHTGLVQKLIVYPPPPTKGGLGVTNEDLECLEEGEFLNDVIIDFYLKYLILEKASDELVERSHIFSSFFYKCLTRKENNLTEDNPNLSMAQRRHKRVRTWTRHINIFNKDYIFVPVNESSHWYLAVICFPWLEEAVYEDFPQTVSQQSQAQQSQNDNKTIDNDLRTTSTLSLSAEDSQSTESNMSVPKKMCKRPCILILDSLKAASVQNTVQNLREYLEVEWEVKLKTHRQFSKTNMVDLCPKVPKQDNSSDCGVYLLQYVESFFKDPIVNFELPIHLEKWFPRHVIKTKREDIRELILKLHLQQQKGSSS
PPC-1+TRAIL kill – compounds killing PPC-1 cancer cells with TRAIL present, primary screen, TRAIL potentiator project, ATPLite luminescence, uHTS; cell killing (% activity), % at 4 µM or 5 µM; PPC-1 cells + TRAIL, ATPLite viability luminescence; 0.41% of 220,000 active;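 active = cell killing above 50% in the first pass at 4 µM, then a duplicate retest at 5 µM averaging 50% or more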;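 also: plate controls were cells with TRAIL plus DMSO for no effect and medium-only wells lacking cells for full effect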
TRAIL sens C8 – viability loss with TRAIL in NB7+C8 cells, primary screen, TRAIL sensitizer project, cell-based, ATPlite luminescence; inhibition (viability loss, TRAIL sensitization), % at 10 µM; 1% of 360,000 active;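 active = compounds causing at least 50% loss of cell viability in the single-dose screen, relative to plate controls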
SENP8 block-1 – human SENP8 protease inhibitors, primary screen, biochemical, fluorescence, Nedd8 protein substrate, uHTS; Sentrin-specific protease 8 (Homo sapiens), Q96LD8; recombinant SENP8; inhibition, % at 20 µM; 0.64% of 360,000 active; in the data active = inhibition mostly above about 40%, no sharp cut-off; inactive = mostly below about 27%
SENP6 inh – SENP6 protease inhibitors, primary screen, biochemical, luminescence, uHTS. Recombinant SENP6 catalytic domain, aminoluciferin luminescence. inhibition, % at 10 µM. 1.8% of 330,000 active. AID 2599, 2010;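 active = inhibition above about 50% at the single tested dose, limit read from the data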;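 also: plate controls were DMSO wells with enzyme for no effect and DMSO wells lacking enzyme for full effect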
SENP8 block-2 – SENP8 protease inhibitors, primary screen, biochemical, luminescence; Sentrin-specific protease 8 (Homo sapiens), Q96LD8; purified SENP8, Z-RLRGG-aminoluciferin cleavage; inhibition, % at 10 µM; 1.2% of 330,000 active; AID 2540, 2010; in the data active = inhibition above about 50%
SENP8 confirm – SENP8 protease inhibitors, retest, confirmation, biochemical, luminescence, single concentration; AID 488912, 2010; Recombinant SENP8, Z-RLRGG-aminoluciferin luminescence, 60 min; 40% of 6,200 active; shares compounds with SENP7 block; inhibition, % at 12.5 µM;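 active = mean inhibition across replicates above about 50%, limit read from the data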
SENP6 confirm – SENP6 protease inhibitors, confirmation, biochemical, luminescence, single concentration. inhibition, % at 12.5 µM. shares compounds with SENP7 block. recombinant SENP6, Z-RLRGG-aminoluciferin luminescence. 58% of 6,200 active. AID 488915, 2010
SENP7 conf – SENP7 protease inhibitors, retest, confirmation, biochemical, luminescence, single concentration; shares compounds with SENP7 block; recombinant SENP7, Z-RLRGG-aminoluciferin luminescence, 40 min; inhibition, % at 12.5 µM; 69% of 6,200 active; AID 488917, 2010
Casp3 select – caspase-3 protease inhibitors, confirmation, selectivity assay for SENP inhibitor project, biochemical, single concentration; AID 488918, 2010; shares compounds with SENP7 block; inhibition, % at 12.5 µM; purified caspase-3, Z-DEVD-aminoluciferin luminescence, 60 min; 60% of 6,200 active;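 active = mean inhibition above about 50%, limit read from the data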;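 also: plate controls were enzyme with DMSO for no effect and wells without caspase-3 for full effect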
Target sequence (P42574 28-227 limits assumed): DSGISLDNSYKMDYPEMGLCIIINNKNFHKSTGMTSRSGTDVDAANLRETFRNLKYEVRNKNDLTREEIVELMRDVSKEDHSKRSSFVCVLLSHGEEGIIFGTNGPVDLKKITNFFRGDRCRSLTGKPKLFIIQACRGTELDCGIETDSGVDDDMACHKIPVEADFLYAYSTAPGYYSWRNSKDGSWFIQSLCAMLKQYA
Luc interf – counter-screen for SENP inhibitors: luminescence interference; shares compounds with SENP7 block; Pre-incubated SENP8/Z-RLRGG-aminoluciferin, luciferase luminescence interference; 39% of 6,200 active; inhibition, % at 12.5 µM; AID 488919;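 active = mean inhibition above about 50% when retested at one dose, limit read from the data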;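 also: plate controls were DMSO wells with completed reaction for no effect and substrate without enzyme for full effect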
* hit, by the source's call; i = inactive; · = no result shown. A selection: hits, their analogues and other compounds. The true share with any hit is near 3%.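 The calls were made as follows, unless noted: active = mean inhibition above about 50% in the one-dose retest (limit read from the data); inactive = the rest.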

SMILES	SENP7 block	PPC-1+TRAIL kill	TRAIL sens C8	SENP8 block-1	SENP6 inh	SENP8 block-2	SENP8 confirm	SENP6 confirm	SENP7 conf	Casp3 select	Luc interf
Cc1ccc(C)c(C(=O)COC(=O)Cn2c(C)csc2=O)c1	-3	·	0	-9	6	-4	·	·	·	·	·
COc1ccc(/C=N/Nc2ccc(C(=O)O)cc2)c(OC)c1OC	21	·	-1	-197	-7	7	·	·	·	·	·
COc1ccc(/C=C/C(=O)c2ccccc2O)cc1	67*	23	13	11	81*	64*	88*	84*	84*	35	46
COC(=O)c1sccc1NC(=O)Cc1ccc(Br)cc1	21	18	2	11	59*	40	60*	56*	48	48	40
Fc1cccc2sc(Nc3nnc(-c4ccccc4)o3)nc12	45	40	53*	-315	85*	63*	8	7	1	60*	3
CC(=O)Nc1ccc(-c2nc3cc(Cl)ccc3o2)cc1	59*	·	8	-426	57*	44	25	24	53*	37	31
CCOc1cccc(CNc2ccc(O)cc2)c1OCc1ccc(Cl)cc1	21	18	-1	30	-6	-3	·	·	·	·	·
O=C(N/N=C/c1ccc(OC(=O)c2cccs2)cc1)c1cccc(F)c1	72*	-4	17	17	16	3	-9	-4	-4	25	4
CN(C)C(=S)Nc1nc2ccccc2s1	·	-5	26	10	·	·	·	·	·	·	·
O=C(N/N=C/c1ccc[nH]1)c1ccc(O)cc1	-5	8	5	-125	-6	-7	·	·	·	·	·
CCNC(=O)CCSc1nnc(-c2ccco2)o1	-1	-25	9	9	2	-3	·	·	·	·	·
CCOC(=O)c1n[nH]n(-c2cc(Cl)cc(Cl)c2)c1=O	-8	5	-24	6	-13	4	·	·	·	·	·
CN1C(=O)CSc2ccc(NC(=O)N3CCc4ccccc43)cc21	46	17	48	2	59*	47	57*	54*	85*	62*	53*
CC1=NN(c2ccccc2)C(=O)C1N=Nc1ccc(C)cc1 (stereo not given)	3	-4	·	·	4	-2	·	·	·	·	·
COC(=O)c1ccc(NC(=O)c2ccccc2C(=O)Nc2ccc(C(=O)OC)cc2)cc1	2	·	24	18	-7	-3	·	·	·	·	·
C[C@@H]1CN([C@H](C)CO)C(=O)c2cc(Br)cnc2O[C@@H]1CN(C)Cc1ccc(F)cc1	·	·	-4	-55	·	·	·	·	·	·	·
Cc1ccc(NC(=O)Nc2nc3ccc(S(C)(=O)=O)cc3s2)cc1	12	·	13	-47	-18	-7	·	·	·	·	·
COc1ccc(-c2csc(NC(=S)NC(=O)/C=C/c3ccco3)n2)cc1OC	·	20	-20	31	·	·	·	·	·	·	·
O=C(N/N=C/c1cccc(Oc2ccccc2)c1)c1cccc(O)c1	38	·	26	5	60*	37	48	43	62*	28	22
O=C(Nc1ccc(F)cc1)Nc1ccc(N2CCOCC2)c2nonc12	57*	4	21	28	17	4	4	12	44	44	17
Cc1ccc(O)c(-c2cc(-c3ccccc3C)[nH]n2)c1	3	-4	1	29	27	-11	·	·	·	·	·
Cn1nccc1C(=O)N/N=C/c1ccccc1[N+](=O)[O-]	-11	3	-1	16	4	-6	·	·	·	·	·
CC1=CC(=C2C(=O)c3ccccc3C2=O)C=C(C)N1C	-2	11	14	27	5	-3	·	·	·	·	·
N#Cc1ccc(NC(=O)c2cc(-c3cccs3)on2)cc1	8	-6	-30	-33	58*	2	-24	-18	-12	-11	-8
Cc1cc(-c2ccncc2)n2ncc(-c3ccccc3)c2n1	·	·	14	7	·	·	·	·	·	·	·
SMILES	SENP7 block	PPC-1+TRAIL kill	TRAIL sens C8	SENP8 block-1	SENP6 inh	SENP8 block-2	SENP8 confirm	SENP6 confirm	SENP7 conf	Casp3 select	Luc interf
O=C(Nc1cc(-c2ccccc2)[nH]n1)c1ccccc1	62*	2	10	1	80*	59*	68*	62*	88*	63*	71*
O=C(O/N=C1/CCCc2occc21)c1ccccc1	95*	1	13	25	89*	84*	-20	84*	98*	92*	54*
O=C(CCS(=O)(=O)c1ccc(Br)cc1)Nc1ccccc1Cl	1	·	-5	19	11	4	·	·	·	·	·
Cc1ccccc1CN1C(=O)c2ccccc2C1c1nnnn1Cc1ccccc1 (stereo not given)	·	·	-8	13	·	·	·	·	·	·	·
O=C(Nc1nnc(C(F)(F)F)s1)C1COc2ccccc2O1 (stereo not given)	64*	10	5	15	83*	67*	81*	80*	95*	91*	85*
Cn1cnc(C(=O)N2CCc3ccccc3C2)c1C(=O)N1CCc2ccccc2C1	12	·	-1	21	-3	6	·	·	·	·	·
Nc1ccc(Oc2ccc([N+](=O)[O-])cc2[N+](=O)[O-])cc1	-18	27	-4	25	-20	-6	·	·	·	·	·
CS(=O)(=O)c1ccc(-c2cn3cc(C(=O)O)ccc3n2)cc1	58*	24	16	-389	60*	55*	10	66*	86*	36	56*
